PubChem BioAssay (NCI)
The panel holds about 83,000 compounds, 20% with a hit somewhere; the sample as a whole holds those more often.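 Negative percent growth values reflect cell death: -40 means 40% of the cells present at the start died, and -100 means all died.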 A number with no mark means an inactive call. Active and inactive are the calls of the source. How the source made its calls: active means growth percent below 10; inactive means the rest.

What was measured:
Experiment in all cases: NCI-60 one-dose screen, 48 h (100 = growth as untreated, 0 = no growth, -100 = all killed)
Settings in all cases: 10 µM unless noted
NCI-H23 lung = tested on: NCI-H23 lung
NCI-H226 lung = tested on: NCI-H226 lung
NCI-H322M lung = tested on: NCI-H322M lung
HOP-62 NSCLC = tested on: HOP-62 NSCLC
NCI-H460 lung = tested on: NCI-H460 lung
HOP-92 NSCLC = tested on: HOP-92 NSCLC
NCI-H522 lung = tested on: NCI-H522 lung
A549/ATCC NSCLC = tested on: A549/ATCC NSCLC
786-0 renal = tested on: 786-0 renal
COLO 205 colon = tested on: COLO 205 colon
DU-145 prostate = tested on: DU-145 prostate
K-562 leukemia = tested on: K-562 leukemia
MALME-3M melanoma = tested on: MALME-3M melanoma
MDA-MB-231 breast = tested on: MDA-MB-231 breast
RXF 393 renal = tested on: RXF 393 renal
SF-268 CNS = tested on: SF-268 CNS
SF-295 CNS = tested on: SF-295 CNS
SF-539 CNS = tested on: SF-539 CNS
UACC-257 melanoma = tested on: UACC-257 melanoma
M14 melanoma = tested on: M14 melanoma

## Fc1ccc(Nc2nnc(-c3c[nH]c4ccccc34)o2)cc1
NCI-H23 lung
  growth: 85.7%
NCI-H226 lung
  growth: 70.2%
NCI-H322M lung
  growth: 94.5%
HOP-62 NSCLC
  growth: 71%
NCI-H460 lung
  growth: 91.9%
HOP-92 NSCLC
  growth: 58.2%
NCI-H522 lung
  growth: 48.7%
A549/ATCC NSCLC
  growth: 77.5%
786-0 renal
  growth: 94.7%
COLO 205 colon
  growth: 127%
DU-145 prostate
  growth: 98%
K-562 leukemia
  growth: 66.9%
MALME-3M melanoma
  growth: 80.8%
MDA-MB-231 breast
  growth: 60.8%
RXF 393 renal
  growth: 93.9%
SF-268 CNS
  growth: 73.1%
SF-295 CNS
  growth: 84.1%
SF-539 CNS
  growth: 71.2%
UACC-257 melanoma
  growth: 92.7%
M14 melanoma
  growth: 102%

## NS(=O)(=O)c1cccc(Nc2nc(SCC(=O)c3ccc(F)cc3)nc3ccccc23)c1
NCI-H23 lung
  growth: 5.36% (active)
NCI-H226 lung
  growth: 15.3%
NCI-H322M lung
  growth: 22.9%
HOP-62 NSCLC
  growth: 5.89% (active)
NCI-H460 lung
  growth: 12.5%
HOP-92 NSCLC
  growth: 29%
NCI-H522 lung
  growth: -0.334% (active)
A549/ATCC NSCLC
  growth: 28.1%
786-0 renal
  growth: 26.1%
COLO 205 colon
  growth: 26.4%
DU-145 prostate
  growth: 9.74% (active)
K-562 leukemia
  growth: 8.34% (active)
MALME-3M melanoma
  growth: 10.6%
MDA-MB-231 breast
  growth: 7.12% (active)
RXF 393 renal
  growth: 38.9%
SF-268 CNS
  growth: 8.21% (active)
SF-295 CNS
  growth: -5.65% (active)
SF-539 CNS
  growth: 8.17% (active)
UACC-257 melanoma
  growth: 14.4%

## O=C(N/N=C/c1ccc(Cl)o1)c1[nH]c2ccc(Br)cc2c1-c1ccccc1
NCI-H23 lung
  growth: -29.7% (active)
NCI-H226 lung
  growth: -42.1% (active)
NCI-H322M lung
  growth: 26.3%
HOP-62 NSCLC
  growth: -48.3% (active)
NCI-H460 lung
  growth: -70.8% (active)
HOP-92 NSCLC
  growth: 9.01% (active)
NCI-H522 lung
  growth: -59.8% (active)
A549/ATCC NSCLC
  growth: -23.2% (active)
786-0 renal
  growth: -57.7% (active)
COLO 205 colon
  growth: -39.9% (active)
DU-145 prostate
  growth: -49.1% (active)
K-562 leukemia
  growth: 8.31% (active)
MALME-3M melanoma
  growth: 2.82% (active)
MDA-MB-231 breast
  growth: -69.9% (active)
RXF 393 renal
  growth: -62.6% (active)
SF-268 CNS
  growth: 3.21% (active)
SF-295 CNS
  growth: -19.3% (active)
SF-539 CNS
  growth: -97.2% (active)
UACC-257 melanoma
  growth: 17%

## Cc1cn(-c2cc(NC(=O)c3ccc(C)c(-n4cc(-c5cnc6cccnn56)nn4)c3)cc(C(F)(F)F)c2)cn1
NCI-H23 lung
  growth: 56.9%
NCI-H226 lung
  growth: 68.8%
NCI-H322M lung
  growth: 106%
HOP-62 NSCLC
  growth: 80.5%
NCI-H460 lung
  growth: 102%
HOP-92 NSCLC
  growth: 53.9%
NCI-H522 lung
  growth: 81.4%
A549/ATCC NSCLC
  growth: 94.3%
786-0 renal
  growth: 95.4%
COLO 205 colon
  growth: 31%
DU-145 prostate
  growth: 105%
K-562 leukemia
  growth: 4.65% (active)
MALME-3M melanoma
  growth: -12.3% (active)
MDA-MB-231 breast
  growth: 24.7%
RXF 393 renal
  growth: 98.1%
SF-268 CNS
  growth: 112%
SF-295 CNS
  growth: 93.8%
SF-539 CNS
  growth: 77.7%
UACC-257 melanoma
  growth: 22.4%

## CC[C@]12C=CCN3CC[C@]4(C(=C(C(=O)OC)C1)Nc1cc(OC)c([C@@H]5[C@H]6O[C@H]6[C@@]6(CC)CC(C(=O)OC)=C7Nc8cc(OC)ccc8[C@@]78CCN5[C@@H]68)cc14)[C@@H]32
NCI-H23 lung
  growth: 41.8%
NCI-H226 lung
  growth: 72.3%
NCI-H322M lung
  growth: 86.2%
HOP-62 NSCLC
  growth: 74.1%
NCI-H460 lung
  growth: 29.9%
HOP-92 NSCLC
  growth: 62.1%
NCI-H522 lung
  growth: 64.8%
A549/ATCC NSCLC
  growth: 70.1%
786-0 renal
  growth: 44.6%
COLO 205 colon
  growth: 57.7%
DU-145 prostate
  growth: 70.2%
K-562 leukemia
  growth: 13.7%
MALME-3M melanoma
  growth: 44.4%
MDA-MB-231 breast
  growth: 52.6%
RXF 393 renal
  growth: 48.1%
SF-268 CNS
  growth: 57.3%
SF-295 CNS
  growth: 53.8%
SF-539 CNS
  growth: 61.4%
UACC-257 melanoma
  growth: 75.2%

## Cn1cc(-c2cc(N)n3nc(-c4c[nH]c5ccccc45)cc3n2)c2cc(Cl)ccc21
NCI-H23 lung
  growth: -70.7% (active)
NCI-H226 lung
  growth: 16.6%
NCI-H322M lung
  growth: -35.3% (active)
HOP-62 NSCLC
  growth: -73.7% (active)
NCI-H460 lung
  growth: -59.5% (active)
HOP-92 NSCLC
  growth: -68.5% (active)
NCI-H522 lung
  growth: -71.9% (active)
A549/ATCC NSCLC
  growth: -37.8% (active)
786-0 renal
  growth: -67.8% (active)
COLO 205 colon
  growth: -90.8% (active)
DU-145 prostate
  growth: -62.6% (active)
K-562 leukemia
  growth: 7.97% (active)
MALME-3M melanoma
  growth: -78% (active)
MDA-MB-231 breast
  growth: -85.5% (active)
RXF 393 renal
  growth: -84.7% (active)
SF-268 CNS
  growth: -46.3% (active)
SF-295 CNS
  growth: -88% (active)
SF-539 CNS
  growth: -92.2% (active)
UACC-257 melanoma
  growth: -84.3% (active)

## Cc1ccc(Cl)cc1NC(=O)Nc1nc2ccc([N+](=O)[O-])cc2s1
NCI-H23 lung
  growth: -28.6% (active)
NCI-H226 lung
  growth: -9.03% (active)
NCI-H322M lung
  growth: -6.17% (active)
HOP-62 NSCLC
  growth: -68.1% (active)
NCI-H460 lung
  growth: -41.5% (active)
HOP-92 NSCLC
  growth: -28.6% (active)
NCI-H522 lung
  growth: -36.8% (active)
A549/ATCC NSCLC
  growth: -25.8% (active)
786-0 renal
  growth: -27.9% (active)
COLO 205 colon
  growth: -87.9% (active)
DU-145 prostate
  growth: 18.6%
K-562 leukemia
  growth: 1.86% (active)
MALME-3M melanoma
  growth: -24.4% (active)
MDA-MB-231 breast
  growth: -42.2% (active)
RXF 393 renal
  growth: -22.7% (active)
SF-268 CNS
  growth: 27.5%
SF-295 CNS
  growth: -45.4% (active)
SF-539 CNS
  growth: -33.9% (active)
UACC-257 melanoma
  growth: -20.9% (active)

## CCCCCCCCc1ccc(C(=O)Nc2ccc(C)c(OP(=O)(O)O)c2)cc1
NCI-H23 lung
  growth: 101%
NCI-H226 lung
  growth: 102%
NCI-H322M lung
  growth: 111%
HOP-62 NSCLC
  growth: 104%
NCI-H460 lung
  growth: 110%
HOP-92 NSCLC
  growth: 42%
NCI-H522 lung
  growth: 82.1%
A549/ATCC NSCLC
  growth: 105%
786-0 renal
  growth: 83.6%
COLO 205 colon
  growth: 126%
DU-145 prostate
  growth: 101%
K-562 leukemia
  growth: 87%
MALME-3M melanoma
  growth: 102%
MDA-MB-231 breast
  growth: 97.3%
RXF 393 renal
  growth: 113%
SF-268 CNS
  growth: 83.1%
SF-295 CNS
  growth: 91.2%
SF-539 CNS
  growth: 93.4%
UACC-257 melanoma
  growth: 102%
M14 melanoma
  growth: 106%
